Records with an inconclusive call do not appear. Unmarked numbers belong to inactive results. Unless noted, calls come from the whole dose curve; as a rule, active = well fitted cell-killing curve with a large enough effect in the repeat runs (not every such curve was filed as active); inconclusive = weak or mixed curves, or effect the other way; inactive = no such curve, though single readings can be large or run the other way.
Biological target: Bile acid receptor (Homo sapiens) (UniProt Q96RI1)
Assay: qHTS assay to identify small molecule agonists of the farnesoid-X-receptor (FXR) signaling pathway (AID 743220; active = well fitted activation curve with a large enough effect in the signal ratio in the repeat runs, not every such curve was filed as active; the % refers to the signal ratio)
Details: HEK293T FXR-UAS-bla, beta-lactamase FRET ratio, 16 h; series mostly up to 62.6 µM; activation: at the top concentration
Outline: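 Beta-lactamase reporter under UAS control in GeneBLAzer FXR HEK 293T cells (5000/well) measured with LiveBLAzer FRET substrate after 2 h at room temperature. Compound exposure lasted 16 h at 37C.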
% is set by controls: 0 for no effect and ±100 for the full control effect.

Chain of Bile acid receptor (Homo sapiens) (Q96RI1 whole entry, looked up): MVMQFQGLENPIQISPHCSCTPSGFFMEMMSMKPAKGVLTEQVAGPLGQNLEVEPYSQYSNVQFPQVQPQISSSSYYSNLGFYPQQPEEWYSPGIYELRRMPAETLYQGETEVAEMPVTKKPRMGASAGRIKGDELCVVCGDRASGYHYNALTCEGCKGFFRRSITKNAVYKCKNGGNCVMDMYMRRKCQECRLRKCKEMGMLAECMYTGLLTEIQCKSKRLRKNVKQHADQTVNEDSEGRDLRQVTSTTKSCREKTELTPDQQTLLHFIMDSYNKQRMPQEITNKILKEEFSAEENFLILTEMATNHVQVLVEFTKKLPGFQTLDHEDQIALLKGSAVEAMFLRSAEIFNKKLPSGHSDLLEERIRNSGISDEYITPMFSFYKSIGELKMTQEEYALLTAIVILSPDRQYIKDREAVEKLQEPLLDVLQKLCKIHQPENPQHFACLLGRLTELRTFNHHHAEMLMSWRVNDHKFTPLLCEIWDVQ

| Compound | activation |
| --- | --- |
| CN1[C@@H]2CC[C@H]1CC(OC(=O)c1c[nH]c3ccccc13)C2 (stereo partly specified) | -1.59% |
| CCN1CC(CCN2CCOCC2)C(c2ccccc2)(c2ccccc2)C1=O (stereo unspecified) | 3.28% |
| CCOc1ccc(OCC)c(Cl)c1 | 0.853% |
| CC(=O)OC1C2(C)CCC(C2)C1(C)C (stereo unspecified) | -1% |
| CC(C)C(=O)OCC(C)(C)C(O)C(C)C (stereo unspecified) | -0.929% [at 81.1 µM] |
| C[C@@H]1CN(c2c(F)c(N)c3c(=O)c(C(=O)O)cn(C4CC4)c3c2F)C[C@H](C)N1 | -2.46% [at 29.1 µM] |
| Cc1ccc(C)c(N)c1 | -1.93% |
| CC1(C)C(=O)N(Cl)C(=O)N1Br | -0.0309% |
| CCOC(=O)c1cc(=O)c2c(OCC(COc3cccc4oc(C(=O)OCC)cc(=O)c34)OC(=O)[C@@H](N)CCCCN)cccc2o1 | -2.1% |
| O=C(C(Cl)Cl)N1CCOC12CCCCC2 | -0.99% |

System: not listed separately
Assay: qHTS assay to identify small molecule antagonists of the farnesoid-X-receptor (FXR) signaling pathway - cell viability counter screen (AID 743221); note: nearly all actives have a fitted effect of over 50% in size
Details: FXR-bla HEK293T viability, CellTiter-Glo luminescence, 16 h; series mostly up to 62.6 µM; activity change, negative = cytotoxicity: at the top concentration
Outline: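 After a 5 h settling period, FXR-bla HEK 293T cells receive compound and chenodeoxycholic acid (50 uM final) and incubate 16 h at 37 C; CellTiter-Glo luminescence, read after 30 min at room temperature, reports cell viability.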

| Compound | activity change, negative = cytotoxicity |
| --- | --- |
| CN1[C@@H]2CC[C@H]1CC(OC(=O)c1c[nH]c3ccccc13)C2 (stereo partly specified) | -1.43% |
| O=S(=O)(O)C(F)(F)F | 7.9% |
| CCN1CC(CCN2CCOCC2)C(c2ccccc2)(c2ccccc2)C1=O (stereo unspecified) | 5.35% |
| CCOc1ccc(OCC)c(Cl)c1 | -20.7% |
| CC(C)(C)c1cccc(O)c1 | 21.5% |
| OCCN1CCN(CCO)CC1 | -2.51% [at 81.1 µM] |
| CC(C)C1=CC2=CC[C@@H]3[C@](C)(CCC[C@@]3(C)C(=O)O)[C@H]2CC1 | -0.73% |
| O=Cc1ccc(F)c(Br)c1 | -7.35% |
| CC(=O)OC1C2(C)CCC(C2)C1(C)C (stereo unspecified) | -9.39% |
| CO[Si](C)(C)OC | 0.273% |
| CC(C)C(=O)OCC(C)(C)C(O)C(C)C (stereo unspecified) | 14.2% [at 81.1 µM] |
| C[C@@H]1CN(c2c(F)c(N)c3c(=O)c(C(=O)O)cn(C4CC4)c3c2F)C[C@H](C)N1 | 4.45% [at 29.1 µM] |
| COC(=O)N[C@H](C(=O)N[C@@H](Cc1ccccc1)[C@@H](O)CN(Cc1ccc(-c2ccccn2)cc1)NC(=O)[C@@H](NC(=O)OC)C(C)(C)C)C(C)(C)C | 7.31% |
| CCCCCCCCCC#N | 0.122% |
| Cc1ccc(C)c(N)c1 | -3.32% |
| O=C1CCCc2ccccc21 | 0.703% [at 81.1 µM] |
| O=CCCc1ccccc1 | 1.43% |
| Cc1cn([C@@H]2O[C@H](CO)[C@@H](O)[C@@H]2F)c(=O)[nH]c1=O | -13.7% |

| Compound | activity change, negative = cytotoxicity |
| --- | --- |
| O=C(O)C(=O)Cc1c[nH]c2ccccc12 | 4.89% |
| CCCCN1C[C@H](O)[C@@H](O)[C@H](O)[C@H]1CO | -4.19% |
| CC/C=C\CCOC(=O)CCCCC | -8.23% |
| COc1ccccc1N1CCN(CCCNc2cc(=O)n(C)c(=O)n2C)CC1 | 4% |
| CC1(C)C(=O)N(Cl)C(=O)N1Br | 18.5% |
| CN(C)Cc1ccccc1 | -3.11% [at 81.1 µM] |
| CC(Oc1c(Cl)cccc1Cl)C1=NCCN1 (stereo unspecified) | -3.79% |
| O=C(O)CN(CCN(CC(=O)O)CC(=O)O)CCN(CC(=O)O)CC(=O)O | 8.85% [at 29.1 µM] |
| Cc1ccc([N+](=O)[O-])c(N)c1 | -0.129% |
| O=C(CCCl)NCc1ccccc1 | 1.89% |
| NC/C=C/C(=O)O | 6.24% |
| Nc1cccc(S(=O)(=O)O)c1 | 0.997% |
| CN1CCC[C@@H]1Cc1c[nH]c2ccc(CCS(=O)(=O)c3ccccc3)cc12 | 6.15% |
| CC(C)OC(C)C | 5.41% [at 81.1 µM] |
| CCOC(=O)c1cc(=O)c2c(OCC(COc3cccc4oc(C(=O)OCC)cc(=O)c34)OC(=O)[C@@H](N)CCCCN)cccc2o1 | -0.435% |
| O=C(C(Cl)Cl)N1CCOC12CCCCC2 | 1.02% |
| C[C@]12CCC(=O)C=C1CC[C@@H]1[C@@H]2CC[C@@]2(C)[C@H]1CC[C@]2(O)C(=O)CO | -0.704% |
| CC(C)Nc1nc(N)nc(Cl)n1 | 6.53% |

— PubChem BioAssay (Tox21)
